Screens as filed in PubChem BioAssay.
MCF10A rerep = A quantitative high throughput screen for small molecules that induce DNA re-replication in MCF 10a normal breast cells; MCF 10A DNA re-replication, Hoechst nuclear intensity, 48 h; Potency, µM (highest dose often 46.1 µM), for inactives: at the top dose activity, positive = re-replication, usual class: activators; actives 2.9% (n = 350,000); note: potency is the fitted concentration of half-maximal effect; % of control where 0% means no effect; nearly all actives have a fitted effect of over 50% in size
Vif-APOBEC3F blk = qHTS for Inhibitors of Vif-A3F Interactions: qHTS; HeLa A3F-eYFP + Vif (tagged APOBEC3F with the HIV-1 protein that degrades it), YFP fluorescence increase; Potency, µM (highest dose often 46.1 µM), for the others: at the highest dose activity, negative = active; actives 0.2% (n = 390,000); note: potency is the fitted concentration of half-maximal effect; % of control where 0% means no effect; nearly all actives have a fitted effect of over 65% in size
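HeLa cells stably expressing A3F-eYFP plus Vif, plated and incubated overnight at 37 deg C, then exposed to compounds overnight at 37 deg C. Blocked degradation read as raised yellow fluorescence (Ex 488/Em 500-530).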
Vif-APOBEC3G blk = qHTS for Inhibitors of Vif-A3G Interactions: qHTS; HeLa A3G-eYFP + Vif (tagged APOBEC3G with the HIV-1 protein that degrades it), YFP fluorescence, overnight; DNA dC->dU-editing enzyme APOBEC-3G (Homo sapiens), Q9HC16; Potency, µM (doses to about 46.1 µM), for the others: at the top dose activity, negative = active, actives largely listed as inhibitors; actives 0.076% (n = 410,000); note: potency is the fitted concentration of half-maximal effect; % is set by controls: 0 for no effect and ±100 for the full control effect; nearly all actives have a fitted effect of over 60% in size
Target sequence (Q9HC16 whole entry, looked up): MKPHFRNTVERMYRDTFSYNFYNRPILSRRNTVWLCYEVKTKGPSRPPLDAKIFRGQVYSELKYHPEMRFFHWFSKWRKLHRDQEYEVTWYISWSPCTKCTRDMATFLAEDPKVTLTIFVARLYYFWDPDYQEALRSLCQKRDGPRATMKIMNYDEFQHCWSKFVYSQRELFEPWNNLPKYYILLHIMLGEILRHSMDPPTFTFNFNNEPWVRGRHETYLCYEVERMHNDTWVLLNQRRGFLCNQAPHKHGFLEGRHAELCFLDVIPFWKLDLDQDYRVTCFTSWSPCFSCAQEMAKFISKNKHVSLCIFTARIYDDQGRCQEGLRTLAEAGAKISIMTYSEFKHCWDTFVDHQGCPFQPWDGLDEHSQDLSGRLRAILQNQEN
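HeLa cells stably expressing Vif and C-terminally eYFP-tagged A3G, seeded overnight at 37 deg C, then exposed to compound by pintool overnight at 37 deg C. Rise in yellow fluorescence (Ex 488/Em 500-530, Acumen) marks blocked Vif-driven A3G degradation.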
Giardia killer = Small Molecules that selectively kill Giardia lamblia: qHTS; actives 0.15% (n = 340,000); Giardia lamblia trophozoite viability; AID 540267, 2011; activity change, % at 7.66 µM, hits read low; in the data active = activity change below about -80%; inconclusive = between about -30% and that limit;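 note: parasites exposed to compound for two days anaerobically before the ATP read; % is set by controls: 0 for no effect and ±100 for the full control effect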
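Anaerobic 48 hrs incubation at 37 deg C of 100 trophozoites/well with test compounds; ATPLite 1-Step luminescence, 15-30 min RT, reports cellular ATP as viability.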
IL-1B inflam inh = qHTS for Inhibitors of Inflammasome Signaling: IL-1-beta AlphaLISA Primary Screen; actives 4.7% (n = 360,000); AID 743279, 2014; activity change, % at 57.5 µM; THP-1 LPS/ATP IL-1B secretion, AlphaLISA, 16 h; hits give low values; in the data active = activity change below about -50%; inconclusive = mostly about -30% to -49%; note: % is set by controls: 0 for no effect and ±100 for the full control effect
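THP-1 cells pretreated 1 hr with compounds (up to 57.5 uM final), then stimulated with LPS (250 ng/mL final) plus ATP (1.25 mM final); secreted IL-1B measured by AlphaLISA after 16 hr, decreased signal indicating inhibition.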
SW480 rereplic = A quantitative high throughput screen for small molecules that induce DNA re-replication in SW480 colon adenocarcinoma cells. SW480 DNA re-replication, Hoechst DNA content imaging, 48 h. Potency, µM (series often up to 46.1 µM), for the others: at the top dose re-replication activation, usual class: activators. actives 1.8% (n = 340,000). AID 624297, 2012; note: potency is the fitted concentration of half-maximal effect; % of control where 0% means no effect; nearly all actives have a fitted effect of over 55% in size
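Per well, 250 cells were exposed to pinned compound for 48 hr. Nuclear DNA was visualised with Hoechst (40 min, 37 C) and total object intensity recorded by fluorescence scanning.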
Active calls of the source: *; ? = inconclusive; · = not tested or not shown; [ ] = remark or other dose. Compounds with a hit are over-represented: about 6.9% of the library has one in this group of screens. Unless noted, calls come from the whole dose curve; as a rule, active = well fitted curve in the direction sought with a large enough effect; inconclusive = small, poorly fitted or top-dose-only effect, or another doubt; inactive = no such curve, though single readings can be large; an effect the other way counts as inactive or inconclusive.

SMILES | MCF10A rerep | Vif-APOBEC3F blk | Vif-APOBEC3G blk | Giardia killer | IL-1B inflam inh | SW480 rereplic
CCc1ccccc1Nc1nc2cc(Cl)c(Cl)cc2nc1-n1nc(C)cc1C | · | 1.5% | -7.2% | · | · | ·
COc1ccc(NC(=O)CNC(=O)C23CC4CC(CC(C4)C2)C3)c(OC)c1 | -22.3% | 0.2% | -0.4% | 0.3 | -8.3 | 4.61µM*
Cc1cc(NC(=O)COc2ccccc2)ccc1Cl | -4.2% | 1.9% | 0.9% | 14.7 | -13.3 | -2.1%
CCOC(=O)c1ccccc1NC(=O)CN(c1ccccc1)S(=O)(=O)c1ccc(OCC)cc1 | · | 1.4% | 4.6% | · | · | ·
COc1cc(C(=O)N(CCCN(C)C)c2nc3c(OC)cccc3s2)cc(OC)c1OC | · | -8.8% | 7.6% | · | · | ·
O=C(/C=C/c1cccc([N+](=O)[O-])c1)Nc1cccc(NC(=O)c2cccs2)c1 | 15.8% | 2.2% | -0.6% | 10.4 | -59.5* | -4.4%
COc1ccc2cc(S(=O)(=O)c3ccccc3F)c(=O)oc2c1 | · | 1.2% | -30.3% | · | · | ·
O=C(Cn1c(SCCOc2ccccc2)nc2ccccc21)N1CCOCC1 | · | -4.5% | -0.1% | · | · | ·
COc1ccc(-c2csc3ncnc(N4CCN(S(=O)(=O)c5ccc(C(C)=O)cc5)CC4)c23)cc1 | 1.1% | 4.4% | -4.2% | -14.8 | -74.2* | 14.8%
O=C(Cc1cccs1)NC1C(=O)N2C(C(=O)[O-])=C(C[n+]3ccccc3)CSC12 (centres undefined) | -2.3% | · | · | · | · | -1.5%
Oc1ccc(C[C@H]2CN([C@@H](Cc3ccccc3)CN3CCCC3CN3C(=S)NC[C@@H]3Cc3ccccc3)C(=S)N2CC2CCCCC2)cc1 (some centres undefined) | · | · | · | · | 10.8 | ·
CC(C)c1ccc(NC(=S)Nc2ccc3cn[nH]c3c2)cc1 | 1.1% | 4.3% | 5.9% | 7.5 | -15.5 | -10.7%
Cc1ccc(CC(=O)Nc2c(C(=O)N3CCN(c4ccccc4F)CC3)oc3ccccc23)cc1 | · | -3.5% | 3.0% | · | · | ·
Cc1ccc(S(=O)(=O)N2CCCc3cc(NC(=O)c4ccccc4Cl)ccc32)cc1 | · | 3.8% | -0.7% | · | · | ·
CC(C)(C)c1ccc(C(=O)N2CCCC(c3nc4c(nnn4Cc4cccc(F)c4)c(=O)[nH]3)C2)cc1 (centres undefined) | · | 1.6% | 2.1% | · | · | ·
O=Cc1ccc(O)c2ncccc12 | 1.64µM* | -2.4% | ? | 28.6 | -97.5* | 7.31µM*
CC(=O)Nc1cccc(Nc2nc(-c3ccccc3F)nc3ccccc23)c1 | -3.4% | 0.4% | -5.3% | 19.1 | -52.5* | -4.1%
O=C(N/N=C/c1cc(Br)c(Br)o1)c1ccc2c(c1)OCCO2 | 13µM* | 3.0% | ? | -1.8 | -2.7 | -0.5%
O=C1N(c2ccccc2C(F)(F)F)OC1(Cc1ccccc1)c1ccccc1 (centres undefined) | ? | -1.0% | -8.5% | 9.1 | -79.6* | ?
CC(C)(C)c1nnc2sc(SCC(=O)N3CCCc4ccccc43)nn2c1=O | -182.6%[0.0737 µM] | -1.0% | -16.8% | 2.8 | -29.1 | ?
O=C(/C=C/c1cccc([N+](=O)[O-])c1)c1ccco1 | 136.2% | 1.1% | ? | ? | -7.2 | ?
CC(C)COc1cccc(C(=O)Nc2ccc(CN3CCOCC3)cc2)c1 | ? | -8.8% | 0.6% | -5.8 | -81.6* | ?
C=C1/C=C(\C)C(C)(O)CC(O)CC(=O)C(O)C(O)C(C)CC(C)OC(=O)/C(C)=C/CC/C=C/C(OC)C(O)CC(C)C1 (centres undefined) | ? | -1.2% | -19.7% | -27.5 | -53.4* | -4.5%
COc1ccc(/C(=C/Nc2cccc(Br)c2)C(C)=O)cc1OC | -2.4% | -0.5% | 1.9% | -7.5 | -84.5* | 0.4%
Cc1cccc(N2C(=O)C(CC(=O)Nc3ccc(F)cc3)N(C3CCCC3)C2=O)c1 (centres undefined) | · | 0.5% | 1.4% | · | · | ·
SMILES | MCF10A rerep | Vif-APOBEC3F blk | Vif-APOBEC3G blk | Giardia killer | IL-1B inflam inh | SW480 rereplic
COc1ccc(COC[B-](F)(F)F)cc1 | · | -3.9% | -8.5% | · | -52.9* | ·
COc1cccc(Cn2c(=O)n(-c3cc(C)cc(C)c3)c(=O)c3oc4ccccc4c32)c1 | · | 6.7% | -2.0% | · | · | ·
COc1ccc(CNC(=O)c2cc3ccccn3n2)cc1OC | · | 3.6% | -0.9% | · | · | ·
CC1(S(=O)(=O)O)CC(=O)c2ccccc2C1=O (centres undefined) | ? | ? | ? | -0.1 | ? | 14.6µM*
COc1ccc(NS(=O)(=O)c2cc(NC(=O)c3ccc(F)cc3)ccc2OC)cc1 | 0.2% | -0.6% | -0.3% | 1.8 | -8.3 | 0.9%
CCOc1ccc(NC(=O)CSc2nc3ccsc3c(=O)n2C(C)CC)cc1 (centres undefined) | · | -9.1% | -5.9% | · | · | ·
Cc1ccc2nc(-c3ccc(NC(=S)NCC(C)(C)CN(C)C)cc3)sc2c1 | 18.4µM* | 4.8% | -4.7% | -23.0 | 0.0 | ?
OCCNc1nc(-c2ccccc2)c2cc(Cl)ccc2n1 | 20.6µM* | -2.4% | -0.3% | -9.8 | -19.3 | ?
Cc1ccc(Nc2ncnc3c2nc2n3CCCC2)c(Br)c1 | · | -7.1% | 4.5% | · | · | ·
Fc1ccc(NC(=S)Nc2cccnc2)c(Cl)c1 | -7.0% | 5.3% | 0.2% | 12.5 | 34.3 | 3.1%
O=c1[nH]c(CN2CCN(S(=O)(=O)/C=C/c3ccccc3)CC2)nc2cc(Cl)ccc12 | 18.4µM* | 9.6% | -6.4% | 4.4 | -8.4 | ?
CCc1ccc(/C=C2\SC(=S)N(CCC(=O)NCCCN3CCOCC3)C2=O)cc1 | ? | -6.2% | 4.2% | -1.8 | -87.9* | ?
N#Cc1ccc(/C=C/C(=O)c2ccc3c(c2)OCO3)cc1 | ? | -8.2% | -4.7% | -27.1 | -68.7* | ?
O=Nc1c(O)[nH]c2ccc(Cl)c(Cl)c12 | 18.2% | 10.8% | -13.7% | 11.7 | -94.9* | 1.0%
Cc1ccc(C(=O)C[n+]2ccc3ccccc3c2)cc1 | -0.5% | -7.5% | -2.0% | 2.3 | 19.7 | -14.5%
N=c1sccn1CC(=O)NC(c1ccccc1)c1ccccc1 | 16.0% | -5.3% | 0.8% | 28.6 | -52.0* | -0.8%
COc1cc(SC)ccc1C(=O)N1CCN(c2ccccc2)CC1 | -5.5% | -1.6% | -9.8% | 42.4 | -80.4* | 3.5%
O=C(NCc1ccc(Cl)cc1)c1ccc(-c2ccccc2C(F)(F)F)o1 | 23.1µM* | 2.5% | 0.4% | 14.5 | -15.4 | 0.2%
CN(C)CC1CCCCC1OC(=O)/C=C/c1ccc(Cl)cc1Cl (centres undefined) | 8.2% | -6.9% | -3.8% | 5.3 | -79.3* | 7.6%
